Experimental findings from PubChem BioAssay are described below.

SMILES strings stand for the structures. The source made the active and inactive calls. Unless noted, the rule behind the calls is not given here.

The term inhibition denotes the change of the read-out against control, counted positive when it falls.

Test system in one assay: not listed separately
Briefly: HepG2 cytotoxicity, primary screen, cytotoxicity control for P. falciparum antimalarial project, cell-based, ATP luminescence (AID 2303;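 active = inhibition above 50%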;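 note: 0% = DMSO wells and 100% = digitonin-killed cells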). The conditions noted are these: HepG2 viability, 24-48 h, at 10 µM, active compounds read high.
For `CC1(C)CCC(C)(C)c2c1ccc(C1CCN(CCCCNC(=O)c3ccc(-c4ccc(Cl)cc4)cc3)CC1)c2O`, the inhibition is 100% (active).
Turning to `COc1ccc(CCNC(=O)c2cnc3c(c2)nc(-c2cnc(-c4ccccc4)[nH]2)n3CCc2cnc[nH]2)cc1`, the inhibition is 16% (inactive).
For `COc1cc(C)nc2ccc(NC(=O)c3cc(C(F)(F)F)cc(C(F)(F)F)c3)cc12`, the inhibition is 16% (inactive).
Turning to `CCCc1cc(C)ccc1OCCCON1C(NC(=O)OCC)=NC(NC(=O)OCC)=NC1(C)C`, the inhibition was 62% (active).
Consider `O=C(c1ccc(F)c(F)c1)N1CCOC(CCN2CCC(c3ccccc3)CC2)(c2ccc(Cl)c(Cl)c2)C1` (stereo not given), for which the inhibition is 51% (active).
For `CC(=O)N(C)/N=C/[C@H](CCc1ccccc1)NC(=O)[C@H](CC(C)C)NC(=O)c1cccc(OCCN2CCOCC2)c1`, the inhibition was 5% (inactive).

The target of the next assay is L-lactate dehydrogenase (Plasmodium falciparum (isolate CDC / Honduras)) (UniProt Q27743). Briefly: PfLDH activity inhibition – cell lysate, 3D7 strain, counter-screen for P. falciparum growth inhibition project (AID 2304).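 Note: 0% = vehicle and 100% = reference inhibitor.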 The conditions noted are these: P. falciparum 3D7 crude extract, LDH APAD/NBT absorbance; at 2 µM; active compounds read high. (The purpose of a counterscreen is to sort out artefacts and off-target activity.)
Sequence of L-lactate dehydrogenase (Plasmodium falciparum (isolate CDC / Honduras)) (Q27743 whole entry, looked up): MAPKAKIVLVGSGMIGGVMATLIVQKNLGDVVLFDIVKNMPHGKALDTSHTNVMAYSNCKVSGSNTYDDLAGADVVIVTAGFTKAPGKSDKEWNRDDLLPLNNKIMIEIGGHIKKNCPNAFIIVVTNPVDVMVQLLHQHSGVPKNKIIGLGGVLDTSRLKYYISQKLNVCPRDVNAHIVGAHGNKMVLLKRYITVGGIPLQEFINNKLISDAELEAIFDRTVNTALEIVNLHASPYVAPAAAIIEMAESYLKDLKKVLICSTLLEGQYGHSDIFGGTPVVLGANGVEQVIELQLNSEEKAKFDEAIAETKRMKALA
Turning to `c1ccc(CN2CCC(Nc3ccc(-c4cn[nH]c4-c4ccccn4)nc3)CC2)cc1`, the inhibition is -5% (inactive).
Still for that read-out and setting: for `CN1CCN(c2cc3c(cc2Cl)CCN3C(=O)Cc2ccc(NC(=O)Nc3cccc4ccccc34)cc2)CC1` the value was -11% (inactive); for `O=C(CCC1CCCCC1=O)c1ccccc1` (stereo not given), -4% (inactive).
As to `CCOc1c(C)cc(C(F)(F)F)cc1CNCCCNc1cc(=O)c2ccccc2[nH]1`, the inhibition was -7% (inactive).
With `CCc1cn2c3c(cc(C(=O)N[C@@H](Cc4ccccc4)[C@H](O)CNC4CCCC4)cc13)N(C)S(=O)(=O)CC2`, the inhibition is -8% (inactive).
Turning to `COc1ccc(NC(=O)[C@H](CC(C)C)Nc2cc(C)nc(NCCc3ccc(F)cc3)n2)cc1`, the inhibition was -3% (inactive).
`CN(C)CCN(C)Cc1ccc(-c2ccc(NC(=O)c3ccc(Cl)cc3)cc2)cc1`: the inhibition is -2% (inactive).
On the same count and under the same terms, as for `Cc1cc(-c2cc3nc4c(c(=O)n3[nH]2)CCCC4)c(C)o1`, the figure is -4% (inactive); as for `CC(C)NCC(=O)Nc1cccc(C(=O)Nc2cccc(C(F)(F)F)c2)c1`, 4% (inactive).
For the molecule `Cn1c(NC(=O)C2CCC(CNC(=O)c3ccc(O)c(-c4ccc(Cl)c(Cl)c4)c3)CC2)nc2ccccc21` (stereo not given), the inhibition was 1% (inactive).
On the same count and under the same terms, for `O=C(Nc1ccc(OC2CCN(Cc3ccsc3)C2)c(Cl)c1)c1ccco1` (stereo not given) the value was -5% (inactive).
With `O=c1[nH]c2c(c(O)c1[N+](=O)[O-])CCC2`, the inhibition was -5% (inactive).
Same read-out and setting: as for `COc1cc(OC)c2c(C)cc(NCCCn3ccnc3)nc2c1`, the figure is -2% (inactive).
With `CN1CCCN(Cc2cccc(-c3cccc(NC(=O)c4cccc(C#N)c4)c3)c2)CC1`, the inhibition was 2% (inactive).
On to `O=C(NCCSCc1c(F)cccc1Cl)c1cnc2c(c1)nc(-c1cnc(-c3ccccc3)[nH]1)n2CCc1cnc[nH]1`, for which the inhibition was 0% (inactive).
In the case of `O=C(Nc1ccc(Cl)cc1)Nc1ccc(-c2csc(-c3nc4ccccc4[nH]3)c2)cc1`, the inhibition was -4% (inactive).
As to `CCOC(=O)C(C(C)=O)C(c1ccccc1)C(C(C)=O)C(=O)OCC` (stereo not given), the inhibition was 2% (inactive).
Consider `CN(C)CCCn1c(C(=O)OC(c2ccccc2)c2ccccc2)cc2cc(OCc3ccccc3)ccc21`, for which the inhibition is 0% (inactive).
`Cc1noc(C)c1-c1cccc(CNCc2cccc(-c3cccc(-c4nc5ccc(F)cc5[nH]4)c3)c2)c1`: the inhibition is 3% (inactive).
In the case of `CCOc1cc(C(=O)NCCc2ccc(Cl)c(Cl)c2)ccc1-c1nc2ccc(Cl)cc2[nH]1`, the inhibition is -4% (inactive).
For `c1cc(CNCCc2ccncc2)cc(-c2csc(-c3nc4ccccc4[nH]3)c2)c1`, the inhibition is -8% (inactive).
For the molecule `CN(C)c1ccc(-c2csc(C(=O)NCC3CCN(Cc4cccc(C(F)(F)F)c4)C3)c2)cc1` (stereo not given), the inhibition was -2% (inactive).
`CC(C)c1ccc(CN2CCC(NC(=O)c3ccc(-c4cccc(F)c4)s3)CC2)cc1`: the inhibition was 3% (inactive).
`O=C(Cn1c(SCc2cccc(F)c2F)cc(=O)c2ccccc21)N(CCc1cnc[nH]1)Cc1ccc(-c2ccc(C(F)(F)F)cc2)cc1`: the inhibition is 7% (inactive).
On the same count and under the same terms, as for `CCOC(=O)c1c(CCc2ccc(C(F)(F)F)cc2)nc2c(c1-c1ccc(C(=O)N[C@@H](C)c3ccncc3)cc1)C(=O)N1CCC[C@@H]21`, the figure is -2% (inactive); as for `CCCCCn1c(Sc2ccc(C#N)c([N+](=O)[O-])c2)nnc1-c1ccc(OC)cc1`, 4% (inactive); as for `c1cc(C2=N[C@H]3CCCC[C@@H]3N2)ccc1OCCCOc1ccc(C2=N[C@@H]3CCCC[C@H]3N2)cc1`, -3% (inactive).
Still for that read-out and setting: as for `O=C(/C=C/c1ccc(Cl)cc1)NCCCCCN1CCN(C(=O)Nc2ccc(Cl)c(C(F)(F)F)c2)CC1`, the figure is 8% (inactive); as for `COC(=O)c1cccc(NC(=O)NC2CCN(c3ccnc(Nc4ccc(OC)cc4)n3)C2)c1` (stereo not given), -3% (inactive); as for `O=C(NC1CCN(Cc2cccc(C(F)(F)F)c2)CC1)c1ccc(-c2cccc(Cl)c2)s1`, -1% (inactive).
With `CN(C)CCNCc1ccc(-c2cccc(-c3nc4ccccc4[nH]3)c2)cc1`, the inhibition is 6% (inactive).
In the case of `Cc1cc(NN=Cc2ccccn2)c2cc(F)ccc2n1`, the inhibition is 5% (inactive).
Still for that read-out and setting: for `O=C(/C=C/c1ccc(Cl)c(Cl)c1)NCCCCCN1CC[C@H](NC(=O)Nc2ccc(Oc3ccccc3)cc2)C1` the value was -9% (inactive); for `CC1(C)CCC(C)(C)c2c1ccc(C1CCN(CCCCNC(=O)c3ccc(-c4ccc(Cl)cc4)cc3)CC1)c2O`, -2% (inactive).
With `COc1ccc(CCNC(=O)c2cnc3c(c2)nc(-c2cnc(-c4ccccc4)[nH]2)n3CCc2cnc[nH]2)cc1`, the inhibition is 1% (inactive).
For the molecule `COc1cc(C)nc2ccc(NC(=O)c3cc(C(F)(F)F)cc(C(F)(F)F)c3)cc12`, the inhibition is 0% (inactive).
Same read-out and setting: for `CCCc1cc(C)ccc1OCCCON1C(NC(=O)OCC)=NC(NC(=O)OCC)=NC1(C)C` the value was 0% (inactive); for `O=C(c1ccc(F)c(F)c1)N1CCOC(CCN2CCC(c3ccccc3)CC2)(c2ccc(Cl)c(Cl)c2)C1` (stereo not given), 2% (inactive).
In the case of `CC(=O)N(C)/N=C/[C@H](CCc1ccccc1)NC(=O)[C@H](CC(C)C)NC(=O)c1cccc(OCCN2CCOCC2)c1`, the inhibition was 5% (inactive).
